Assay results published in PubChem BioAssay.
Where “and” joins values, the source holds several entries; their conditions need not be identical. Equal values may be shown once. Where a structure was tested more than once in an assay, its records may differ in their call. Calls of active or inactive are those of the source.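 The calls were made as follows, unless noted: active = mean z-score across replicates of 1.96 or higher in either the MELAS or the Rieske mutant cell line; inactive = the rest.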

Legend:
[1] = Wnt pathway potentiators raising nuclear beta-catenin – imaging, WNT3A-conditioned medium, mouse C2C12, NPC library, primary screen (AID 1117326; in the data active = nuclear beta-catenin stimulation mostly above about 4.2%, no sharp cut-off; inactive = mostly below about 10%; also: reference of the scale not given here); conditions: stronger effect = higher value
[2] = stimulators of insulin release from INS-1E, primary screen, cell-based, 5 mM glucose, NPC library (AID 1117329;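 active = compound raises insulin release from rat beta cells at 5 mM glucose, no numeric limit stated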; also: reference of the scale not given here); conditions: rat INS-1E insulin secretion, at 10 µM, stronger effect = higher value
[3] = growth inhibition of GSK3B-pretreated HCT116 cells – cell-based, CellTiter-Glo, 0.2 to 20 µM (AID 1117336;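 active = compounds lowering colon cancer cell viability after pretreatment blocking the GSK3B kinase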); conditions: HCT116 viability after GSK3B inhibitor, at 20 µM, stronger effect = higher value
[4] = inhibition of endothelial tube formation, primary screen, imaging, VEGF stimulated, CD31 staining, tube area, NPC library (AID 1117340;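 active = compound that reduces growth-factor-driven endothelial tube area in a mixed cell culture, no cutoff stated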); conditions: VEGF-stimulated ADSC/ECFC co-culture, at 10 µM, stronger effect = higher value
[5] = GLP1 release stimulators, primary, NCI-H716, NPC library (AID 1117341;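 active = compound raises GLP1 secretion from the human gut endocrine cells, with no numeric limit stated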; also: reference of the scale not given here); conditions: NCI-H716 cells, at 10 µM, stronger effect = higher value
[6] = HCT116 colon cancer cell growth inhibition, primary screen, CellTiter-Glo luminescence, NPC library (AID 1117342;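 active = compounds that lower survival of HCT116 colon cancer cells in the luminescence readout, no numeric limit stated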); conditions: at 20 µM (top of the series)
[7] = reduced SW480 viability measured with CellTiter-Glo, NPC library, primary (AID 1117343;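 active = compounds that lower viability of the colon cancer cells in the luminescence readout, with no numeric limit stated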); conditions: CellTiter-Glo luminescence; at 20 µM (top of the series) unless noted
[8] = NPC library primary testing for decreased DLD-1 cell viability via CellTiter-Glo (AID 1117346;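 active = compounds that lower survival of DLD-1 colon cancer cells in the luminescence readout, no cutoff given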); conditions: DLD-1 viability, CellTiter-Glo luminescence; at 20 µM (top of the series)
[9] = viability loss with induced miR-34 in A549 – imaging, A549 dox-inducible miR-34, nuclei and caspase counts, primary screen (AID 1347080;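 active = compounds whose cell count with miR-34 switched on is under 0.7 times the count with it off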); conditions: A549 miR-34 inducible, Hoechst nuclei count, 48 h
[10] = MELAS cybrid and Rieske KO viability enhancers – cell-based, MELAS cybrids, Rieske KO mouse fibroblasts, CellTiter-Glo, primary screen (AID 1508586); conditions: low glucose;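 also: z relative to plate mean and SD of compound and empty wells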
[11] = galactose survival enhancers in mitochondrial complex I cybrids – cell-based, galactose medium, ATP luminescence, primary screen (AID 1645843;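 active = z-score of at least 1.8 in each of two replicates, scored against plate mean and spread of sample wells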;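 also: positive z means more ATP and so rescue of galactose-driven cybrid death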); conditions: complex I mutant cybrid cells, 72 h, stronger effect = higher value
[12] = P. berghei load reduction in hepatocytes – cell-based, HepG2, luciferase luminescence, HepG2 viability, primary screen (AID 624349; in the data active = parasite load remaining mostly below about 12%, no sharp cut-off; inactive = mostly above about 10%;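 also: 100% = mean of DMSO negative control wells on the same plate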); conditions: P. berghei liver stage in HepG2, luciferase luminescence, concentration not given here; parasite load remaining: stronger effect = lower value; viability: measured here: HepG2 viability without parasites
[13] = stronger effect = lower value, cell number ratio, induced over uninduced
[14] = measured here: relative caspase fold change +Dox/-Dox
[15] = measured here: total cells with miR-34 induction, stronger effect = lower value
[16] = measured here: total cells without miR-34 induction
[17] = MELAS cybrid survival, CellTiter-Glo 48 h, stronger effect = higher value
[18] = Rieske KO mouse fibroblast survival, CellTiter-Glo 72 h

Structure (SMILES) | nuclear beta-catenin stimulation ([1]; at 10 µM) | nuclear beta-catenin stimulation ([1]; stimulation, at 2 µM) | insulin secretion stimulation [2] | viability decrease [3] | tube area decrease [4] | GLP1 secretion stimulation [5] | inhibition of viability [6] | viability decrease (inhibition) [7] | viability decrease (inhibition) [8] | fold change [9, 13] | fold change [9, 14] | cell count [9, 15] | cell count [9, 16] | z-score [10, 17] | z-score [10, 18] | z-score [11] | parasite load remaining [12] | viability [12]
COc1ccc(C=CC(=O)Nc2ccccc2C(=O)O)cc1OC | -1.3% (inactive) | 2.1% | 0.9% (inactive) | 4.3% (inactive) | -1.3% (inactive) | -5.7% (inactive) | -5.8% (inactive) | 4.8% (inactive) | -29.2% (inactive) | 0.906 (inactive) and 0.975 (inactive) | 1.48 and 0.856 | 9440 and 8000 | 10400 and 8210 | -0.386 (inactive) | 0.573 | 0.955 (inactive) |  | 
CC(C)Nc1cccnc1N1CCN(C(=O)c2cc3cc(NS(C)(=O)=O)ccc3[nH]2)CC1 | 0.8% (inactive) | -0.4% | -1.5% (inactive) | -11.6% (inactive) | -1.5% (inactive) | 2.1% (inactive) | 28.8% (inactive) | 0.9% (inactive) | -21.2% (inactive) | 0.904 (inactive) | 1.31 | 9200 | 10200 | 0.775 (inactive) and 1.98 (active) | 0.201 and 1.19 | 0.98 (inactive) | 42.2% (inactive) | 102%
CCCC(=O)OCOC(=O)C1=C(C)NC(C)=C(C(=O)OC)C1c1cccc(Cl)c1Cl (stereo not given) | 15.7% (inactive) | 12.3% | 3.9% (inactive) | -9.1% (inactive) | -4.1% (inactive) | 5.1% (inactive) | 25.4% (inactive) | 6.5% (inactive) | 14.3% (inactive) | 0.959 (inactive) and 0.978 (inactive) | 0.415 and 0.463 | 8260 and 7700 | 8610 and 7870 | 0.611 (inactive) and -0.319 (inactive) | -0.278 and 0.00408 | -1.31 (inactive) |  | 
C#C[C@]1(OC(C)=O)CC[C@H]2[C@@H]3CCC4=C[C@@H](OC(C)=O)CC[C@@H]4[C@H]3CC[C@@]21C | 4.6% (inactive) | 2.1% | 0.1% (inactive) | -55.2% (inactive) | -2.9% (inactive) | -2.3% (inactive) | 45% (inactive) | 80.6% (active) | 64.6% (active) | 0.877 (inactive) | 1.09 | 9000 | 10300 | -0.135 (inactive) | 0.556 |  | 82.1% (inactive) | 93.8%
CN(Cc1ccc(C(C)(C)C)cc1)Cc1cccc2ccccc12 | -1.4% (inactive) | -0.7% | -1% (inactive) | 37.6% (inactive) | 7.1% (inactive) | -4% (inactive) | 50.7% (active) | 62.7% (active) | 37.8% (inactive) | 0.848 (inactive) and 0.895 (inactive) | 0.76 and 0.344 | 7540 and 9920 | 8900 and 11100 | -0.284 (inactive) and -0.0947 (inactive) and -0.415 (inactive) | -0.307 and 0.166 and -0.508 | -1.71 (inactive) | 43.3% (inactive) | 140%
O=C(O)COC(=O)Cc1ccccc1Nc1c(Cl)cccc1Cl | 1.1% (inactive) | -1% | 3.2% (inactive) | 30.7% (inactive) | -0.5% (inactive) | 1% (inactive) | 26% (inactive) | 83.7% (active) | 20.5% (inactive) | 0.899 (inactive) and 0.88 (inactive) | 1.19 and 1.2 | 8790 and 10000 | 9770 and 11400 | -0.0312 (inactive) and 0.298 (inactive) | -0.0287 and -0.406 | 0.67 (inactive) | 25.9% (inactive) and 102% (inactive) and 21.3% (inactive) | 47% and 92.7% and 77%
CCCCN1C[C@H](O)[C@@H](O)[C@H](O)[C@H]1CO | 2.8% (inactive) | 0.2% | -1.2% (inactive) | -13.2% (inactive) | 8.1% (inactive) | -0.1% (inactive) | -0.5% (inactive) | 23.4% (inactive) | 3.5% (inactive) | 0.88 (inactive) | 0.958 | 9280 | 10500 | 0.308 (inactive) | -0.247 | 0.145 (inactive) | 45.7% (inactive) | 77.5%
CC(=O)[C@H]1CC[C@H]2[C@@H]3C=CC4=CC(=O)CC[C@@]4(C)[C@@H]3CC[C@]12C | 4.5% (inactive) | 1.5% | -1.8% (inactive) | 6.3% (inactive) | 4.8% (inactive) | 3.1% (inactive) | 14.9% (inactive) | 64.2% (active) | 5.4% (inactive) | 0.855 (inactive) | 1.43 | 8320 | 9730 | 0.367 (inactive) | 0.105 |  | 84.3% (inactive) | 94.2%
CC[C@H](c1ccc(O)cc1)[C@@H](CC)c1ccc(O)cc1 | 11.6% (inactive) | 2.5% | 1.4% (inactive) | 89.6% (active) | 20.9% (inactive) | 40% (active) | 97% (active) | 118% (active) | 101% (active) | 0.78 (inactive) | 0.948 | 7720 | 9900 | -1.4 (inactive) | -0.231 | -0.325 (inactive) | 16.7% (inactive) | 82%
CC(=O)N(CC(O)CO)c1c(I)c(C(=O)NCC(O)CO)c(I)c(C(=O)NCC(O)CO)c1I (stereo not given) | -2.4% (inactive) | -1.5% | 7% (inactive) | -5% (inactive) | 1.5% (inactive) | -5.6% (inactive) | 4.5% (inactive) | 4.9% (inactive) | 0.4% (inactive) | 0.842 (inactive) | 1.09 | 8930 | 10600 | 0.412 (inactive) | -0.115 |  | 114% (inactive) and 69.4% (inactive) | 108% and 73.4%
C#CC1(O)CC[C@H]2[C@@H]3CCC4=CCCC[C@@H]4[C@H]3CC[C@@]21C (stereo not given in full) | 0.9% (inactive) | 0.1% | 16.9% (inactive) | 110% (active) | 14.7% (inactive) | 20.3% (active) | 113% (active) | 132% (active) | 102% (active) | 0.949 (inactive) | 1.31 | 8290 | 8740 | 0.595 (inactive) | 0.485 |  | 25.2% (inactive) and 119% (inactive) | 48.4% and 91.7%
